In PubChem BioAssay AID1159580 (chemical genetic matrix, 2015):
About 2,000 (36%) of roughly 5,500 compounds were called active. Inconclusive results (about 18%) are left out. No stated cut-off is given here; in the data, active means normalized growth mostly below about 0.91 (no sharp cut-off); inconclusive means no clear call, values can overlap the other calls; inactive means mostly above about 0.92. Some of the results follow.

Test: chemical genetic growth profiling, strain panel (AID 1159580);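 further: tested at 20 µM; growth read once vehicle control cultures reached saturation at 30 °C; 1 = growth at the plate median or of vehicle wells; lower values mean less growth of the strain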
Conditions: growth OD
[1] = S. cerevisiae deletion strains, locus YAL013W, strain DEP1, hits give low values
[2] = S. cerevisiae deletion strains, locus YDR150W, strain NUM1, hits give low values
[3] = S. cerevisiae deletion strains, locus YGR229C, strain SMI1, hits give low values
[4] = S. cerevisiae deletion strains, locus YJR075W, strain HOC1, hits give low values
[5] = S. cerevisiae deletion strains, locus YNL322C, strain KRE1, hits give low values
[6] = S. cerevisiae deletion strains, locus YPL055C, strain LGE1, hits give low values
[7] = S. cerevisiae deletion strains, locus YPL241C, strain CIN2, hits give low values
[8] = S. cerevisiae deletion strains, locus YAL040C, strain CLN3, hits give low values
[9] = S. cerevisiae deletion strains, locus YCL061C, strain MRC1 (second series), hits give low values
[10] = S. cerevisiae deletion strains, locus YDR363W, strain ESC2, hits give low values
[11] = S. cerevisiae deletion strains, locus YER002W, strain NOP16, hits give low values
[12] = S. cerevisiae deletion strains, locus YMR307W, strain GAS1, hits give low values
[13] = S. cerevisiae deletion strains, locus YNL175C, strain NOP13, hits give low values
[14] = S. cerevisiae deletion strains, locus YNL197C, strain WHI3, hits give low values
[15] = S. cerevisiae deletion strains, locus YNL224C, strain SQS1, hits give low values
[16] = S. cerevisiae deletion strains, locus YOR083W, strain WHI5 (second series), hits give low values

Measured: normalized growth

CCOC(=O)c1cnc2cc(C)nn2c1C
inactive: [1] 0.994 | S. cerevisiae deletion strains, locus YBR229C, strain ROT2, hits give low values 0.994 | S. cerevisiae deletion strains, locus YCL061C, strain MRC1, hits give low values 0.999 | S. cerevisiae deletion strains, locus YDL101C, strain DUN1, hits give low values 0.997 | [2] 0.964 | S. cerevisiae deletion strains, locus YEL061C, strain CIN8, hits give low values 0.997 | S. cerevisiae deletion strains, locus YGR078C, strain PAC10, hits give low values 1 | [3] 0.983 | S. cerevisiae deletion strains, locus YHR030C, strain SLT2, hits give low values 0.986 | S. cerevisiae deletion strains, locus YHR087W, strain rtc3, hits give low values 1.01 | S. cerevisiae deletion strains, locus YJL187C, strain SWE1, hits give low values 1.01 | S. cerevisiae deletion strains, locus YJR043C, strain POL32, hits give low values 1.01 | [4] 0.998 | S. cerevisiae deletion strains, locus YKL190W, strain CNB1, hits give low values 0.992 | S. cerevisiae deletion strains, locus YLR039C, strain RIC1, hits give low values 0.987 | S. cerevisiae deletion strains, locus YLR058C, strain SHM2 (second series), hits give low values 1 | S. cerevisiae deletion strains, locus YLR085C, strain ARP6, hits give low values 0.944 | S. cerevisiae deletion strains, locus YLR262C, strain YPT6, hits give low values 0.99 | S. cerevisiae deletion strains, locus YML094W, strain GIM5, hits give low values 0.953 | S. cerevisiae deletion strains, locus YMR219W, strain ESC1, hits give low values 0.991 | S. cerevisiae deletion strains, locus YMR263W, strain SAP30, hits give low values 1 | S. cerevisiae deletion strains, locus YNL298W, strain CLA4 (second series), hits give low values 0.996 | [5] 0.994 | S. cerevisiae deletion strains, locus YNR030W, strain Alg12, hits give low values 0.981 | S. cerevisiae deletion strains, locus YOL006C, strain TOP1, hits give low values 0.965 | [6] 0.909 | [7] 0.956 | S. cerevisiae deletion strains, locus YPR135W, strain CTF4, hits give low values 1.01 | S. cerevisiae strains, strain wild type, hits give low values 0.991

CCOC(=O)c1cnc2c(cnn2CC)c1NN=C(C)C
active: [9] 0.943 | [3] 0.76 | [12] 0.856 | [16] 0.844
inactive: [1] 0.918 | [8] 1.01 | [10] 0.918 | [11] 0.959 | S. cerevisiae deletion strains, locus YNL153C, strain GIM3, hits give low values 0.909 | [13] 0.961 | [14] 0.976 | [15] 0.97 | [6] 0.966 | [7] 0.964

CCCCNc1c(C(=O)OCC)c(C)nc2c1cnn2CC
inactive: [8] 0.933 | [9] 0.998 | [2] 0.999 | [10] 1.01 | [11] 0.998 | [3] 1.01 | [4] 1.01 | [12] 0.998 | S. cerevisiae deletion strains, locus YNL128W, strain TEP1, hits give low values 0.959 | [13] 0.941 | [14] 0.947 | [15] 0.951 | [5] 1 | [6] 1.01 | [7] 0.993
active: [16] 0.845
